# Results filed as inconclusive are left out. Calls of active or inactive are those of the source. Rule for the calls: active = hit-call score of the fitted dose curve at least 0.9, where 1 is the maximum; inconclusive = response in the unintended direction; inactive = score below 0.9.
# How the values were obtained:
# [1] = STM_H9_NormalizedViability: Cytotoxicity Assessment at 120 hours in the Stemina devTOX quickPredict H9 human embryonic stem cell (hESC)-based Assay (AID 2283784)
# Method in brief: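 Here, H9 cells received test compound with daily medium renewal. Each plate included methotrexate references (1uM, 5 nM), 0.1% DMSO and media blanks; CellTiter-Fluor RFU was normalized to DMSO.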
# AR (gene 367) [2] = molecular target: AR (gene 367) (UniProt P10275); assay: ACEA_AR_antagonist_80hr: ACEA Biosciences xCELLigence Real-Time Cell Analysis on Androgen Receptor Antagonism for Proliferation (AID 2283787);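 note: 22Rv1 human prostate cancer cells with growth followed by electrical impedance; hits lower the impedance growth signal relative to DMSO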
# Method in brief: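 Impedance-based real-time growth of 22Rv1 prostate cells, read 80 h after dosing. Eight concentrations, 1:4 series, top 100 uM final (0.5% DMSO), n = 2; signal decrease scored against DMSO.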
# [3] = system: turtle Androgen Receptor (AR), gene 101947425; assay: ATG_trAR_XSP1: Attagene TRANS-FACTORIAL Multi-Species (XSP1) HepG2 Assay for turtle Androgen Receptor (AR) (AID 2283786)
# Method in brief: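 Partial androgen stimulation is provided by 3 nM 6-alpha-fluorotestosterone in a multi-species trans-factorial panel expressing a turtle AR–GAL4 fusion in HepG2. After 24 h, reporter mRNA is measured by RT-PCR and capillary electrophoresis and fitted upward against DMSO.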
# [4] = ATG_M_19_XSP1: Attagene TRANS-FACTORIAL Multi-Species (XSP1) HepG2 Assay for M19 Transcription Factor (Internal Marker) (AID 2283798)
# Protocol: (§1) ATG_XSP1_multi-species_TRANS is a cell-based, multiplexed assay created by modifying the existing Attagene TRANS-FACTORIAL system to include a panel of nuclear receptors from some or all the following species: human (Homo sapiens), mouse (Mus musculus), frog (Xenopus laevis), zebrafish (Danio rerio), chicken (Gallus gallus), and turtle (Chrysemys picta). The ECOTOX-FACTORIAL format uses HepG2, a human liver cell line, with measurements taken at 24 hours after chemical dosing in a 24-well plate. Xsp1 included 3 nM 6-alpha-fluorotestosterone to partially stimulate the androgen receptor.ATG_M_19_XSP1 is one of 29 assay components measured or calculated from the ATG_XSP1_multi-species_TRANS assay. It is designed to make measurements of mRNA induction, a form of inducible reporter, as detected with fluorescence intensity signals by Reverse transcription polymerase chain reaction (RT-PCR) and Capillary electrophoresis technology.This assay endpoint, ATG_M_19_XSP1, was analyzed in the positive analysis fitting direction relative to DMSO as the negative control and baseline of activity. Using a type of inducible reporter, measures of mRNA for gain-of-signal activity can be used to understand the background control at the transcription factor-level as they relate to the gene. Furthermore, this assay endpoint can be referred to as a secondary readout, because this assay has produced multiple assay endpoints where this one serves a background control function. To generalize the intended target to other relatable targets, this assay endpoint is annotated to the background measurement intended target family, where the subfamily is internal marker.
# (§2) Human liver HepG2 cells are transiently transfected with multiple reporter transcription units (MRTUs) in 6-well plates using FuGene 6 reagent (Roche; 3 ml FuGene/1 mg DNA). The MRTU constructs are regulated by a cis-regulating element (promoter). […] A major difference between the CIS and TRANS system is that in CIS activities of endogenous TFs are measured, whereas the TRANS assay evaluates changes in activities of exogenous, chimeric NR-Gal4 proteins. […] At the end of 24 hour incubation, total RNA was isolated using TriZol reagent (Invitrogen). The isolated RNA is then reverse-transcribed using oligo(dT) primer and Mo-MLV reverse transcriptase (Invitrogen) with DNAse I (Ambion) treatment for 30 min. […] The fragments were purified using Qiaquick PCR columns (Qiagen), analyzed on an ABI 3130xL genetic analyzer (Applied Biosystems) with peak positions identified by using a set of X-rhodamine (ROX)-labeled MapMarker1000 molecular weight standards (BioVentures). […]
# [5] = ATG_M_32_XSP1: Attagene TRANS-FACTORIAL Multi-Species (XSP1) HepG2 Assay for M32 Transcription Factor (Internal Marker) (AID 2283799)
# Protocol: as §1, with “receptor.ATG_M_32_XSP1” for “receptor.ATG_M_19_XSP1”, “ATG_M_32_XSP1,” for “ATG_M_19_XSP1,”
# as §2
# AR (gene 367) [6] = molecular target: AR (gene 367) (UniProt P10275); assay: ACEA_AR_agonist_80hr: ACEA Biosciences xCELLigence Real-Time Cell Analysis on Androgen Receptor Agonism for Proliferation (AID 2283783);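 note: hits increase impedance growth signal above DMSO baseline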
# Method in brief: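 Eight concentrations, 1:4 serial dilution from a 100 uM final top, in biological duplicate. Impedance-based real-time growth of 22Rv1 cells after overnight baseline, recorded hourly and read at 80 hours. Controls: testosterone, MG132, assay media.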
# [7] = molecular target: Estrogen receptor beta (Homo sapiens) (UniProt Q92731); assay: ATG_hERb_XSP1: Attagene TRANS-FACTORIAL Multi-Species (XSP1) HepG2 Assay for human Estrogen Receptor (ESR2) (AID 2283788)
# Protocol: ATG_XSP1_multi-species_TRANS is a cell-based, multiplexed assay created by modifying the existing Attagene TRANS-FACTORIAL system to include a panel of nuclear receptors from some or all the following species: human (Homo sapiens), mouse (Mus musculus), frog (Xenopus laevis), zebrafish (Danio rerio), chicken (Gallus gallus), and turtle (Chrysemys picta). The ECOTOX-FACTORIAL format uses HepG2, a human liver cell line, with measurements taken at 24 hours after chemical dosing in a 24-well plate. Xsp1 included 3 nM 6-alpha-fluorotestosterone to partially stimulate the androgen receptor.ATG_hERb_XSP1 is one of 29 assay components measured or calculated from the ATG_XSP1_multi-species_TRANS assay. It is designed to make measurements of mRNA induction, a form of inducible reporter, as detected with fluorescence intensity signals by Reverse transcription polymerase chain reaction (RT-PCR) and Capillary electrophoresis technology.The assay endpoint ATG_hERb_XSP1 was analyzed in the positive analysis fitting direction relative to DMSO as the negative control and baseline of activity. Using a type of inducible reporter, measures of mRNA for gain-of-signal activity can be used to understand the reporter gene at the transcription factor-level as they relate to the gene ER. Furthermore, this assay endpoint can be referred to as a primary readout, because this assay has produced multiple assay endpoints where this one serves a reporter gene function. To generalize the intended target to other relatable targets, this assay endpoint is annotated to the nuclear receptor intended target family, where the subfamily is steroidal.
# (§3) Human liver HepG2 cells are transiently transfected with multiple reporter transcription units (MRTUs) in 6-well plates using FuGene 6 reagent (Roche; 3 ml FuGene/1 mg DNA). The MRTU constructs are regulated by a cis-regulating element (promoter). […] A major difference between the CIS and TRANS system is that in CIS activities of endogenous TFs are measured, whereas the TRANS assay evaluates changes in activities of exogenous, chimeric NR-Gal4 proteins. […] At the end of 24 hour incubation, total RNA was isolated using TriZol reagent (Invitrogen). The isolated RNA is then reverse-transcribed using oligo(dT) primer and Mo-MLV reverse transcriptase (Invitrogen) with DNAse I (Ambion) treatment for 30 min. The one-tenth of the produced cDNA was amplified by PCR using Taq DNA polymerase (Invitrogen) and two reporter sequence-specific primers. The PCR products were fluorescently labeled by primer extension with 6-arboxyfluorescein (6-FAM) 5'-labeled reporter sequence-specific primer (2 min at 95 C, 20 s at 68 C and 10 min at 72 C) and these products were digested with 5U of HpaI (New England Biolabs) for 2h at 37 C. The fragments were purified using Qiaquick PCR columns (Qiagen), analyzed on an ABI 3130xL genetic analyzer (Applied Biosystems) with peak positions identified by using a set of X-rhodamine (ROX)-labeled MapMarker1000 molecular weight standards (BioVentures). The raw capillary electrophoresis data was processed using Attagraph software (Attagene).
# [8] = molecular target: GAL4 Transcription Factor (Internal Marker), GAL4 (gene 855828) (UniProt P04386); assay: ATG_GAL4_XSP1: Attagene TRANS-FACTORIAL Multi-Species (XSP1) HepG2 Assay for GAL4 Transcription Factor (Internal Marker) (AID 2283789)
# Method in brief: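 This background-control endpoint measures GAL4-driven reporter mRNA via RT-PCR and capillary electrophoresis of labelled fragments. Transiently transfected HepG2 cells were treated 24 h, with 3 nM 6-alpha-fluorotestosterone included, and gain-of-signal was fitted against DMSO.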
# [9] = ATG_M_06_XSP1: Attagene TRANS-FACTORIAL Multi-Species (XSP1) HepG2 Assay for M06 Transcription Factor (Internal Marker) (AID 2283790)
# Protocol: as §1, with “receptor.ATG_M_06_XSP1” for “receptor.ATG_M_19_XSP1”, “ATG_M_06_XSP1,” for “ATG_M_19_XSP1,”
# as §3
# [10] = ATG_M_61_XSP1: Attagene TRANS-FACTORIAL Multi-Species (XSP1) HepG2 Assay for M61 Transcription Factor (Internal Marker) (AID 2283797)
# Method in brief: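 Background-control readout: reporter transcripts measured by RT-PCR and capillary electrophoresis 24 h after dosing transiently transfected HepG2 multi-reporter cells, with 3 nM 6-alpha-fluorotestosterone present. Fitted in the positive direction relative to DMSO.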
# Estrogen receptor beta (Homo sapiens), sequence (Q92731 whole entry, looked up): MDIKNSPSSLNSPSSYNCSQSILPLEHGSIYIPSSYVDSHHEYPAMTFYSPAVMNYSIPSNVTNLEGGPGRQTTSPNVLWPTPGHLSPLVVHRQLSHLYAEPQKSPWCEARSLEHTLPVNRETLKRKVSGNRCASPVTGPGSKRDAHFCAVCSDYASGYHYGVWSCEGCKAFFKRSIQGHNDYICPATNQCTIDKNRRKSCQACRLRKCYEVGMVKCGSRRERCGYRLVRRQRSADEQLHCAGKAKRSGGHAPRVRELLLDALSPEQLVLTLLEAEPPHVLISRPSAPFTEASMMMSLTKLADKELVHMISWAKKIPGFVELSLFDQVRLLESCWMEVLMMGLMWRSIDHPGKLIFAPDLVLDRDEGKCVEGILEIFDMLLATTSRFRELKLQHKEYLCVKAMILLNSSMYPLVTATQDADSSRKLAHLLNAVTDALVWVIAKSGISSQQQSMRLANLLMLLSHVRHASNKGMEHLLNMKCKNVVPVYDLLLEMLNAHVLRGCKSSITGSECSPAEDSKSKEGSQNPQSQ
# AR (gene 367), sequence (P10275 whole entry, looked up): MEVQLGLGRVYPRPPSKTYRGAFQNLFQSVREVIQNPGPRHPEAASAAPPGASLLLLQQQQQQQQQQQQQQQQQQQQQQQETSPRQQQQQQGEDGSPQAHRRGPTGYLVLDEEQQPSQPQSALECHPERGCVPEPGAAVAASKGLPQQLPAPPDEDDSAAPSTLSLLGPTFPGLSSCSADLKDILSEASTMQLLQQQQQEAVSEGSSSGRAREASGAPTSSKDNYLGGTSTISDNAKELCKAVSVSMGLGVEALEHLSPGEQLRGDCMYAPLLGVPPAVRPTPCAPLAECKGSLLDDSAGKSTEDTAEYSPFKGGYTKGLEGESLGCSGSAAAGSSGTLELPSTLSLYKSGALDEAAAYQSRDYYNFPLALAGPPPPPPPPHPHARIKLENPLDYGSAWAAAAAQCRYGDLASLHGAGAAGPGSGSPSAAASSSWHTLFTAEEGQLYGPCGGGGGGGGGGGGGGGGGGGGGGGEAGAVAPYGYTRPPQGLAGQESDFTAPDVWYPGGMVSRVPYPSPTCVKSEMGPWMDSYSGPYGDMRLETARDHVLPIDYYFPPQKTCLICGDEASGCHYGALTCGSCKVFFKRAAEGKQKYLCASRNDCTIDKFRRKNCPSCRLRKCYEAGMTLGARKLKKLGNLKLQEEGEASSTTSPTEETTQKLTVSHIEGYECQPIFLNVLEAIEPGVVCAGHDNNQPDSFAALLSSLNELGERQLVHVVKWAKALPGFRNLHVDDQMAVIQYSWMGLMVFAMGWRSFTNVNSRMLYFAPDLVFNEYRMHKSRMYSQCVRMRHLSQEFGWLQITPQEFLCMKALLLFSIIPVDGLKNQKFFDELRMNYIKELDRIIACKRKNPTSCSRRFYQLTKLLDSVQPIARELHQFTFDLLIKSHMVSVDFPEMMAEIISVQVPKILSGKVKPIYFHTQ
# GAL4 Transcription Factor (Internal Marker), GAL4 (gene 855828), sequence (P04386 whole entry, looked up, the tested form may be a part): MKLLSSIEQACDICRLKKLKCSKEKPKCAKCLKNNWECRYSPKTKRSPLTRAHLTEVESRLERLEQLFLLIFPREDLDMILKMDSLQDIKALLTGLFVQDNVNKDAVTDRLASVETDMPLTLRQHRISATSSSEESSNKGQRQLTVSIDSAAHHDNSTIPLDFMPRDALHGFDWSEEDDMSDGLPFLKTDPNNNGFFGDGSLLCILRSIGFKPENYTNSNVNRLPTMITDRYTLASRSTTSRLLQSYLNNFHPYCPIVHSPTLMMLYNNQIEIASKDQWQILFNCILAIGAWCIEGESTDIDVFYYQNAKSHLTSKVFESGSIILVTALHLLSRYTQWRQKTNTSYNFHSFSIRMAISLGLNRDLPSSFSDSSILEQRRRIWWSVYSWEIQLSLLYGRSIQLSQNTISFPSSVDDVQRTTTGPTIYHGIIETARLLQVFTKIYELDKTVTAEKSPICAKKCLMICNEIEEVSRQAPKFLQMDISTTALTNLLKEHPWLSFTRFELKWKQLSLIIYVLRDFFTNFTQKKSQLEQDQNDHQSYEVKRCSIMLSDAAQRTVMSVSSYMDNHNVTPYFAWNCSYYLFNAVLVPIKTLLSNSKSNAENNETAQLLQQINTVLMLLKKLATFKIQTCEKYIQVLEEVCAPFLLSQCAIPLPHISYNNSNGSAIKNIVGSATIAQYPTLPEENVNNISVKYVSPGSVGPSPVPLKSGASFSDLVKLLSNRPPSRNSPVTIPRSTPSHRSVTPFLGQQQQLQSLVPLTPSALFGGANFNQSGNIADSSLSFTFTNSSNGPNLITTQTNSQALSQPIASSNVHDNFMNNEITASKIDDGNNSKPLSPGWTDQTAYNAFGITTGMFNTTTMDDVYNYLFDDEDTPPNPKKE
compound,measurement,setting,value
CC1(c2ccc(Oc3ccccc3)cc2)OC(=O)N(Nc2ccccc2)C1=O (configuration not stated),AC50,[1],3.35 µM (active)
O=C(O)C(F)(F)C(F)(F)C(F)(F)C(F)(F)C(F)(F)C(F)(F)C(F)(F)F,outcome,[1],inactive
O=C(Nc1ccccc1)Nc1cnns1,outcome,[1],inactive
O=C(O)CCCOc1ccc(Cl)cc1Cl,outcome,AR (gene 367) [2],inactive
O=S(=O)(O)C(F)(F)C(F)(F)C(F)(F)C(F)(F)C(F)(F)C(F)(F)C(F)(F)C(F)(F)F,outcome,[1],inactive
same,AC50,[3],130 µM (active)
same,outcome,[4],inactive
same,outcome,[5],inactive
CC(C)(C)C(O)/C(=C\c1ccc(Cl)cc1Cl)n1cncn1 (configuration not stated),AC50,[1],79.1 µM (active)
C#CCN1C(=O)COc2cc(F)c(N3C(=O)C4=C(CCCC4)C3=O)cc21,outcome,AR (gene 367) [6],inactive
same,AC50,[1],75.5 µM (active)
same,AC50,AR (gene 367) [2],64.5 µM (active)
Oc1cc(Cl)ccc1Oc1ccc(Cl)cc1Cl,AC50,[1],88.2 µM (active)
same,outcome,[7],inactive
same,outcome,[8],inactive
same,outcome,[9],inactive
same,outcome,[10],inactive
same,outcome,[5],inactive
CCCN(CCOc1c(Cl)cc(Cl)cc1Cl)C(=O)n1ccnc1,outcome,[7],inactive
same,outcome,[4],inactive
same,outcome,[5],inactive
Oc1ccc(Cl)cc1Cc1ccccc1,outcome,AR (gene 367) [6],inactive
same,outcome,[1],inactive
same,AC50,AR (gene 367) [2],11.2 µM (active)
same,outcome,[7],inactive
same,outcome,[9],inactive
same,outcome,[10],inactive
CCC(C)(NC(=O)c1cc(Cl)c(C)c(Cl)c1)C(=O)CCl (configuration not stated),AC50,[1],25.8 µM (active)
Cc1[nH]c(=O)n(C(C)(C)C)c(=O)c1Cl,outcome,[1],inactive
same,outcome,AR (gene 367) [2],inactive
CCOC1Oc2ccc(OS(C)(=O)=O)cc2C1(C)C (configuration not stated),AC50,[1],78.7 µM (active)
same,AC50,AR (gene 367) [2],50 µM (active)
CC(C)(C)C(O)C(Oc1ccc(Cl)cc1)n1cncn1 (configuration not stated),outcome,[1],inactive
COP(=S)(OC)Oc1ccc(SC)c(C)c1,AC50,[7],22.2 µM (active)
same,outcome,[8],inactive
same,outcome,[9],inactive
same,outcome,[10],inactive
same,outcome,[5],inactive
CCC(C)Nc1c([N+](=O)[O-])cc(C(C)(C)C)cc1[N+](=O)[O-] (configuration not stated),outcome,[1],inactive
O=S1OCC2C(CO1)C1(Cl)C(Cl)=C(Cl)C2(Cl)C1(Cl)Cl (configuration not stated),outcome,AR (gene 367) [6],inactive
same,AC50,[1],78.4 µM (active)
same,AC50,AR (gene 367) [2],9.11 µM (active)
same,outcome,[9],inactive
same,outcome,[10],inactive
same,outcome,[4],inactive
CC1(C)C(C=C(Cl)Cl)C1C(=O)OC(C#N)c1ccc(F)c(Oc2ccccc2)c1 (configuration not stated),outcome,[7],inactive
same,outcome,[9],inactive
same,outcome,[10],inactive
O=C(NC(=O)c1c(F)cccc1F)Nc1ccc(OC(F)(F)C(F)OC(F)(F)F)c(Cl)c1 (configuration not stated),outcome,[1],inactive
O=[N+]([O-])/N=C1\NCCN1Cc1ccc(Cl)nc1,outcome,AR (gene 367) [2],inactive
O=[N+]([O-])c1c(Cl)c(Cl)c(Cl)c(Cl)c1Cl,outcome,AR (gene 367) [6],inactive
same,AC50,AR (gene 367) [2],74.6 µM (active)
CCOCN(C(=O)CCl)c1c(C)cccc1CC,outcome,[1],inactive
same,outcome,[8],inactive
same,outcome,[4],inactive
C[C@H]1[C@H](c2ccc(Cl)cc2)SC(=O)N1C(=O)NC1CCCCC1,outcome,AR (gene 367) [6],inactive
same,AC50,AR (gene 367) [2],19.1 µM (active)
CCC(C)(C)C(=O)OC1=C(c2ccc(Cl)cc2Cl)C(=O)OC12CCCCC2,outcome,AR (gene 367) [2],inactive
CCCN(CCC)c1c([N+](=O)[O-])cc(C(F)(F)F)cc1[N+](=O)[O-],outcome,AR (gene 367) [6],inactive
same,AC50,AR (gene 367) [2],62.7 µM (active)
same,outcome,[9],inactive
same,outcome,[10],inactive
